Experimental data published in the supplement of paper PMC9262897, “Low-cost anti-mycobacterial drug discovery using engineered E. coli” (Nature Communications, 2022).
Structures can show the parent of a compound that is named as a salt. ± gives the standard deviation of the averaged measurements.

Experiments:
Assay in all cases: growth (OD600 after 10 h); higher = more growth (less inhibition)
[1] = system: E. coli TESEC Alr+ wild-type control; conditions: compound 0.1 mM; raw OD600 reference: median of DMSO wells 0.241, cell-free background 0.041
Method: (§1)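 TESEC Mtb Alr E. coli, or the Alr+ wild-type control, in 384-well plates with Prestwick library compounds at 0.1 mM and 1% DMSO, across arabinose induction levels of 1E3 to 1E7 nM. Growth is read as OD600 after 10 h at 37 °C in triplicate biological replicates.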

[2] = system: E. coli TESEC Mtb Alr; conditions: compound 0.1 mM
Method: as §1

[3] = system: E. coli TESEC Mtb Asd; conditions: compound 0.1 mM
Method: (§2)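 TESEC E. coli strains in which the native enzyme is deleted and replaced by arabinose-inducible Mtb Asd, DapB, CysH or TrpD, each grown in its selective medium. Strains were screened against the Prestwick library at 0.1 mM and 1% DMSO in 384-well format at low and high arabinose induction. Growth is read as OD600 after 10 h in triplicate.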

[4] = system: E. coli TESEC Mtb DapB; conditions: compound 0.1 mM
Method: as §2

[5] = system: E. coli TESEC Mtb Alr; conditions: compound 0.1 mM; remark: listed apart in the source
Method: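 TESEC Mtb Alr E. coli (ΔaraC ΔtolC ΔentC Δalr ΔdadX, arabinose-inducible Mtb Alr) or the Alr+ wild-type control strain, grown in defined M9-fructose medium without D-alanine in 96-well plates with Prestwick library compounds at 0.1 mM and 1% DMSO. Low Alr induction is 0.1 µM arabinose and high induction is 10 mM arabinose.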

[6] = arabinose 1000 nM, raw OD600 reference: median of DMSO wells 0.294, cell-free background 0.041
[7] = arabinose 10000 nM, raw OD600 reference: median of DMSO wells 0.264, cell-free background 0.041
[8] = arabinose 100000 nM, raw OD600 reference: median of DMSO wells 0.201, cell-free background 0.041
[9] = arabinose 1000000 nM, raw OD600 reference: median of DMSO wells 0.193, cell-free background 0.041
[10] = arabinose 10000000 nM, raw OD600 reference: median of DMSO wells 0.146, cell-free background 0.041
[11] = arabinose induction (level): High, raw OD600 reference: median of DMSO wells 0.331, cell-free background 0.041
[12] = arabinose induction (level): Low, raw OD600 reference: median of DMSO wells 0.417, cell-free background 0.041
[13] = arabinose induction (level): High, raw OD600 reference: median of DMSO wells […], cell-free background 0.041
[14] = arabinose induction (level): Low, raw OD600 reference: median of DMSO wells 0.227, cell-free background 0.041
[15] = arabinose 100 nM, raw OD600 reference: median of DMSO wells 0.413, cell-free background 0.052
[16] = arabinose 10000000 nM, raw OD600 reference: median of DMSO wells […], cell-free background 0.052

Row | Structure (SMILES) | growth [1] | growth [2, 6] | growth [2, 7] | growth [2, 8] | growth [2, 9] | growth [2, 10] | growth [3, 11] | growth [3, 12] | growth [4, 13] | growth [4, 14] | growth [5, 15] | growth [5, 16]
1 | Cc1c(NC(C)C)c(=O)n(-c2ccccc2)n1C [Isopyrin hydrochloride] | 0.2426 ± 0.0023 | 0.304 ± 0.017 | 0.265 ± 0.004 | 0.229 ± 0.0067 | 0.211 ± 0.0094 | 0.141 ± 0.0042 | 0.29 ± 0.04 | 0.429 ± 0.036 | 0.218 ± 0.019 | 0.268 ± 0.032 | 0.393 ± 0.0061 | 0.351 ± 0.016
2 | Nc1nc(=O)[nH]cc1F [Flucytosine] | 0.245 ± 0.0069 | 0.309 ± 0.022 | 0.243 ± 0.0058 | 0.187 ± 0.011 | 0.175 ± 0.008 | 0.14 ± 0.0027 | 0.456 ± 0.025 | 0.492 ± 0.026 | 0.21 ± 0.018 | 0.222 ± 0.016 | 0.411 ± 0.015 | 0.333 ± 0.02
3 | NCCC[C@H](N)CC(=O)N[C@H]1CNC(=O)[C@H]([C@H]2C[C@H](O)NC(N)=N2)NC(=O)/C(=C/NC(N)=O)NC(=O)[C@H](CO)NC(=O)[C@H](CO)NC1=O [Viomycin sulfate] | 0.178 ± 0.011 | 0.251 ± 0.012 | 0.1314 ± 0.0004 | 0.138 ± 0.0014 | 0.112 ± 0.0031 | 0.143 ± 0.0015 | 0.281 ± 0.032 | 0.268 ± 0.016 | 0.169 ± 0.0056 | 0.226 ± 0.031 | 0.226 ± 0.14 | 0.0681 ± 0.0071
4 | N[C@@H](C(=O)N[C@@H]1C(=O)N2C(C(=O)O)=C(Cl)CC[C@H]12)c1ccccc1 [Loracarbef] | 0.251 ± 0.0037 | 0.318 ± 0.0031 | 0.224 ± 0.0093 | 0.211 ± 0.024 | 0.175 ± 0.0071 | 0.151 ± 0.0052 | 0.362 ± 0.016 | 0.411 ± 0.0062 | 0.226 ± 0.017 | 0.234 ± 0.014 | 0.0487 ± 0.0051 | 0.324 ± 0.024
5 | COc1c(O[C@@H]2O[C@H](CO)[C@@H](O)[C@H](O)[C@H]2O)cc2c(c1OC)-c1ccc(SC)c(=O)cc1[C@@H](NC(C)=O)CC2 [Thiocolchicoside] | 0.254 ± 0.01 | 0.307 ± 0.0068 | 0.275 ± 0.0073 | 0.229 ± 0.023 | 0.186 ± 0.0019 | 0.149 ± 0.0088 | 0.271 ± 0.091 | 0.291 ± 0.082 | 0.206 ± 0.024 | 0.236 ± 0.015 | 0.414 ± 0.011 | 0.35 ± 0.023
6 | COc1ccc(/C=C/C(=O)Nc2ccccc2C(=O)O)cc1OC [Tranilast] | 0.171 ± 0.0022 | 0.245 ± 0.0071 | 0.27 ± 0.0085 | 0.134 ± 0.011 | 0.104 ± 0.002 | 0.126 ± 0.0016 | 0.218 ± 0.032 | 0.279 ± 0.082 | 0.204 ± 0.035 | 0.178 ± 0.011 | 0.308 ± 0.12 | 0.15 ± 0.012
7 | Cc1c(C)c2c(c(C)c1O)CCC(C)(COc1ccc(CC3SC(=O)NC3=O)cc1)O2 (stereo not drawn) [Troglitazone] | 0.0771 ± 0.022 | 0.108 ± 0.06 | 0.0436 ± 0.0028 | 0.16 ± 0.011 | 0.0474 ± 0.003 | 0.104 ± 0.016 | 0.0511 ± 0.00036 | 0.0536 ± 0.0033 | 0.08 ± 0.0038 | 0.126 ± 0.04 | 0.0885 ± 0.025 | 0.0573 ± 0.00085
8 | CC(C)(Oc1ccc(Cl)cc1)C(=O)O [Clofibric acid] | 0.253 ± 0.0056 | 0.313 ± 0.011 | 0.256 ± 0.01 | 0.201 ± 0.015 | 0.171 ± 0.0038 | 0.154 ± 0.0039 | 0.443 ± 0.024 | 0.442 ± 0.025 | 0.199 ± 0.016 | 0.251 ± 0.037 | 0.404 ± 0.011 | 0.305 ± 0.011
9 | C=CC1=C(C(=O)O)N2C(=O)[C@@H](NC(=O)/C(=N\O)c3csc(N)n3)[C@H]2SC1 [Cefdinir] | 0.0391 ± 0.00064 | 0.0401 ± 0.0026 | 0.0401 ± 0.00087 | 0.038 ± 0.0008 | 0.0415 ± 0.0031 | 0.0408 ± 0.0009 | 0.0771 ± 0.0071 | 0.0475 ± 0.00091 | 0.0548 ± 0.003 | 0.0595 ± 0.015 | 0.0463 ± 0.00075 | 0.0569 ± 0.0017
10 | CC1(C)S[C@@H]2[C@H](NC(=O)Cc3ccccc3)C(=O)N2[C@H]1C(=O)O [Benzylpenicillin sodium] | 0.237 ± 0.005 | 0.2824 ± 0.00081 | 0.282 ± 0.0074 | 0.172 ± 0.011 | 0.227 ± 0.017 | 0.132 ± 0.0078 | 0.331 ± 0.1 | 0.385 ± 0.06 | 0.204 ± 0.013 | 0.229 ± 0.017 | 0.434 ± 0.0042 | 0.363 ± 0.0066
11 | CN(C)CCC(c1ccc(Br)cc1)c1ccccn1 (stereo not drawn) [Brompheniramine maleate] | 0.218 ± 0.0069 | 0.293 ± 0.0063 | 0.264 ± 0.0057 | 0.209 ± 0.037 | 0.162 ± 0.0032 | 0.15 ± 0.008 | 0.179 ± 0.0086 | 0.302 ± 0.079 | 0.179 ± 0.01 | 0.253 ± 0.025 | 0.398 ± 0.011 | 0.339 ± 0.02
12 | O=C(O)CCc1nc(-c2ccccc2)c(-c2ccccc2)o1 [Oxaprozin] | 0.143 ± 0.0053 | 0.169 ± 0.0038 | 0.206 ± 0.0029 | 0.102 ± 0.0063 | 0.0905 ± 0.0025 | 0.0775 ± 0.0013 | 0.223 ± 0.022 | 0.165 ± 0.0041 | 0.139 ± 0.0021 | 0.152 ± 0.0088 | 0.3746 ± 0.0018 | 0.128 ± 0.0076
13 | Clc1ccc(Cn2c(CN3CCCC3)nc3ccccc32)cc1 [Clemizole hydrochloride] | 0.151 ± 0.0091 | 0.0807 ± 0.029 | 0.0496 ± 0.00062 | 0.106 ± 0.049 | 0.0465 ± 0.0005 | 0.06017 ± 0.00057 | 0.174 ± 0.038 | 0.135 ± 0.0075 | 0.156 ± 0.027 | 0.212 ± 0.079 | 0.406 ± 0.011 | 0.185 ± 0.055
14 | COc1c(N2CCNC(C)C2)c(F)cc2c(=O)c(C(=O)O)cn(C3CC3)c12 (stereo not drawn) [Gatifloxacin] | 0.0447 ± 0.0053 | 0.0402 ± 0.00046 | 0.0396 ± 0.0002 | 0.04067 ± 0.00032 | 0.03983 ± 0.00029 | 0.0409 ± 0.00055 | 0.0508 ± 0.0018 | 0.0482 ± 0.0013 | 0.04873 ± 0.00025 | 0.04953 ± 0.00047 | 0.0533 ± 0.00079 | 0.0521 ± 0.0016
